# Source: the supplement of paper PMC11628255, “Interference of metal ions on the bioluminescent signal of firefly, Renilla, and NanoLuc luciferases in high-throughput screening assays” (Frontiers in Chemistry, 2024)
# ± gives the standard deviation of the averaged measurements.
# Tested on: firefly luciferase (FLuc)
# Test: residual bioluminescent signal relative to negative (DMSO) control; higher = less interference (more residual luciferase signal)
# Experimental: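 Purified luciferase (FLuc 10 nM + 10 uM D-luciferin; NLuc 10 pM + 10 uM furimazine; RLuc 50 pM + 2 uM coelenterazine) in 384-well plates; metal salt pre-incubated with enzyme 10 min at RT, substrate added and luminescence read after 10 min. Signal normalised to plate DMSO negative control (% N_VALUE = x/mean neg *100); triplicate wells at 0.01, 1 and 5 mM salt.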
# [1] = metal salt concentration 0.01 mM, HEPES conditions (100 mM HEPES, 5 mM MgSO4, 10 uM ATP, pH 7.5)
# [2] = metal salt concentration 0.01 mM, screening conditions (0.5 mM Tris, 50 mM glycine, 0.5 mM EDTA, 5 mM MgSO4, 10 uM ATP, pH 7.6)
# [3] = metal salt concentration 1 mM, HEPES conditions (100 mM HEPES, 5 mM MgSO4, 10 uM ATP, pH 7.5)
# [4] = metal salt concentration 1 mM, screening conditions (0.5 mM Tris, 50 mM glycine, 0.5 mM EDTA, 5 mM MgSO4, 10 uM ATP, pH 7.6)
# [5] = metal salt concentration 5 mM, HEPES conditions (100 mM HEPES, 5 mM MgSO4, 10 uM ATP, pH 7.5)
# [6] = metal salt concentration 5 mM, screening conditions (0.5 mM Tris, 50 mM glycine, 0.5 mM EDTA, 5 mM MgSO4, 10 uM ATP, pH 7.6)
smiles,measurement,setting,value
[Cl][Pt-2]([Cl])([Cl])[Cl].[K+].[K+] [potassium tetrachloroplatinate(II)],residual bioluminescent signal,[1],85 ± 8%
same,residual bioluminescent signal,[2],87.9 ± 6.2%
same,residual bioluminescent signal,[3],3.8 ± 0.62%
same,residual bioluminescent signal,[4],0.659 ± 0.66%
same,residual bioluminescent signal,[5],1.09 ± 0.23%
same,residual bioluminescent signal,[6],0.343 ± 0.12%
O.O.O.O.O.O.O.O=S(=O)([O-])[O-].[Mg+2] [magnesium sulfate],residual bioluminescent signal,[1],78.3 ± 4.9%
same,residual bioluminescent signal,[2],71.5 ± 6.5%
same,residual bioluminescent signal,[3],77.4 ± 17%
same,residual bioluminescent signal,[4],68 ± 5.2%
same,residual bioluminescent signal,[5],55.5 ± 13%
same,residual bioluminescent signal,[6],47.7 ± 6.9%
[Cl][Fe]([Cl])[Cl] [iron(III) chloride],residual bioluminescent signal,[1],15.5 ± 8.2%
same,residual bioluminescent signal,[2],1.32 ± 0.63%
same,residual bioluminescent signal,[3],1.09 ± 0.62%
same,residual bioluminescent signal,[4],0.712 ± 0.4%
same,residual bioluminescent signal,[5],1.9 ± 1.9%
same,residual bioluminescent signal,[6],0.29 ± 0.046%
[Cl-].[Na+] [sodium chloride],residual bioluminescent signal,[1],102 ± 17%
same,residual bioluminescent signal,[2],104.5 ± 0.25%
same,residual bioluminescent signal,[3],103 ± 19%
same,residual bioluminescent signal,[4],101 ± 5.4%
same,residual bioluminescent signal,[5],92.4 ± 2%
same,residual bioluminescent signal,[6],79.7 ± 3.2%
O=C([O-])[O-].[K+].[K+] [potassium carbonate],residual bioluminescent signal,[1],84.3 ± 17%
same,residual bioluminescent signal,[2],81.3 ± 3%
same,residual bioluminescent signal,[3],83.9 ± 16%
same,residual bioluminescent signal,[4],85.8 ± 6.4%
same,residual bioluminescent signal,[5],67.9 ± 15%
same,residual bioluminescent signal,[6],49.2 ± 8.7%
O=C([O-])[O-].[Cs+].[Cs+] [caesium carbonate],residual bioluminescent signal,[1],85.2 ± 14%
same,residual bioluminescent signal,[2],93.8 ± 6.3%
same,residual bioluminescent signal,[3],91.6 ± 14%
same,residual bioluminescent signal,[4],103 ± 2.9%
same,residual bioluminescent signal,[5],79.4 ± 4.7%
same,residual bioluminescent signal,[6],56.2 ± 6.8%
O.O.O.O.O.O.O.O.O.O.O=S(=O)([O-])[O-].[Na+].[Na+] [sodium sulfate],residual bioluminescent signal,[1],81.9 ± 8.1%
same,residual bioluminescent signal,[2],73.4 ± 5.7%
same,residual bioluminescent signal,[3],51 ± 7.2%
same,residual bioluminescent signal,[4],70.4 ± 8.2%
same,residual bioluminescent signal,[5],20 ± 6.1%
same,residual bioluminescent signal,[6],51.1 ± 3.8%
